Source: PubChem BioAssay (National Center for Advancing Translational Sciences (NCATS))
CHX counter – Cycloheximide Counterscreen for Small Molecule Inhibitors of Shiga Toxin; cell reporter, cycloheximide protein synthesis inhibition counterscreen; max response, %; actives 12% (n = 300,000); AID 2314, 2010; in the data active means max response mostly above about 13%, no sharp cut-off; inactive means mostly below about 14%; further: read at 38.3 µM for the half of the compounds with a filed dose
Pf growth 48h – Primary qHTS for delayed death inhibitors of the malarial parasite plastid, 48 hour incubation | P. falciparum luciferase growth in erythrocytes, 48 h | Potency, µM (series often up to 28.7 µM), most hits filed as inhibitors | actives 5.9% (n = 310,000)
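Parasite viability was followed by luminescence of a genomically integrated firefly luciferase. Cultures held 0.1% parasitemia at 2% hematocrit (final), incubated under 5% CO2 at 37 C.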
Shiga inhibitor – A qHTS for Small Molecule Inhibitors of Shiga Toxin; Vero cells, Shiga toxin protein synthesis inhibition reporter; inhibition, % at 38.7 µM; actives 9.2% (n = 290,000); AID 2315, 2010; in the data active means inhibition mostly above about 28%, no sharp cut-off; inactive means mostly below about 43%
NS1 function inh – qHTS Assay for Inhibitors of Influenza NS1 Protein Function; Potency, µM (titrated, usually from 46.1 µM); AID 2326, 2010; actives 0.4% (n = 270,000); calls by dose curve; further: actives are rising curves; nearly all actives have a fitted effect of over 50% in size
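In this qHTS, NS1 from influenza A is expressed in budding yeast, where it slows growth. Cells are switched from glucose to 2% galactose medium (pH 6.0, -URA), treated with compound, and growth recovery is read at OD600.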
Pf growth 96h – Primary qHTS for delayed death inhibitors of the malarial parasite plastid, 96 hour incubation; Potency, µM (titrated, usually from 28.7 µM), usual class: inhibitors; actives 6.9% (n = 320,000); P. falciparum luciferase reporter growth, 96 h; AID 504834, 2011
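Readout is luminescence from an integrated firefly luciferase in P. falciparum. Red cells, 2% hematocrit and 0.05% parasitemia final, were cultured with compound through two parasite generations (96 hours) at 37 C, 5% CO2.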
Large screens that a line does not name were inactive. Rows were chosen to be rich in hits. Some 21% of all compounds tested hit in one or more screens of this group. Unless noted, the call rests on the fitted dose curve; in most records, active means well fitted inhibition curve with a large enough effect; inconclusive means small, poorly fitted or top-dose-only effect, or another doubt; inactive means no such curve, though single readings can be large or run the other way.

CCOC(=O)c1c(C)n(-c2ccc(C)cc2)c2ccc(OCC(O)CNCC3CCCO3)cc12 (stereo not given)	Pf growth 48h inconclusive, Pf growth 96h 3.29µM (no result: NS1 function inh)
Cc1cc(Br)ccc1S(=O)(=O)NCc1ccccc1	Pf growth 48h inconclusive, Pf growth 96h inconclusive
O=C(NCCSc1ccccn1)c1ccc(Cl)cc1	Shiga inhibitor 63 (no result: NS1 function inh)
COC(=O)C1=C(c2ccc(F)cc2OCc2ccccc2)C[C@@H]2CC[C@H]1N2C(=O)NCc1ccc(OC)cc1	Pf growth 48h 13µM, Pf growth 96h inconclusive (no result: CHX counter, Shiga inhibitor, NS1 function inh)
COc1ccc2oc(C(=O)N3CCN(S(=O)(=O)c4cccc([N+](=O)[O-])c4)CC3)c(C)c2c1	Pf growth 48h inconclusive, Pf growth 96h 8.28µM
CC(C)c1nnc(NC(=O)c2cccs2)s1	CHX counter 58, Shiga inhibitor 70
Cc1ccccc1N(CC(=O)NCc1ccncc1)S(C)(=O)=O	none
CN1CCN(S(=O)(=O)c2ccc(NCc3ccc4c(c3)OCO4)nc2)CC1	none
COc1cc(Cl)c(C)cc1NC(=O)COc1ccccc1[N+](=O)[O-]	none
Cc1cccc2[nH]c(CN(C)Cc3nc(CC4CC4)no3)nc12	none
Nc1ccc(N=Nc2ccccc2)cc1	CHX counter 41, Shiga inhibitor 69 (no result: NS1 function inh)
O=C(c1c(F)cccc1F)N(Cc1ccccn1)C1CCCC1	none
CCc1sc(NC(=O)COC)nc1-c1ccccc1	none
COc1ccc(N2C(=O)C(CC(=O)Nc3ccc(F)cc3)N(CCc3ccc(OC)c(OC)c3)C2=O)cc1 (stereo not given)	none (no result: NS1 function inh)
c1ccc2c(CNC3CCCCC3)c[nH]c2c1	Pf growth 96h 13µM (no result: Pf growth 48h)
CC(C)(C)c1ccccc1NC(=S)NCc1ccccc1	Pf growth 48h inconclusive, Pf growth 96h 13µM
COC(=O)C1C(O)C(C)C(O)C(C)/C=C\C=C(/C)C(=O)Nc2c(C)c(OC(C)=O)c3c(c2O)C(=O)C(C)=C2OCOC(=C23)/C(C)=C/C(C)(O)C(O)C(C)C1O (stereo not given)	Pf growth 48h 12µM, Pf growth 96h 9.3µM
COc1cccc(CN2CCNC(=O)C2CC(=O)NCc2cn3ccccc3n2)c1OC (stereo not given)	Pf growth 96h 10µM
COC(=O)c1[nH]c2c(c1C)C(=O)CCC2	none
CCC(C)NCC(=O)Nc1ccc(S(N)(=O)=O)cc1 (stereo not given)	Pf growth 96h inconclusive
Nc1c(-c2ccccc2)cnc2c(-c3ccccc3)cnn12	CHX counter 52, Shiga inhibitor 130
O=C(c1cc(-c2ccc(Br)cc2)on1)N1CCCCCC1	CHX counter 35.0, Shiga inhibitor 80.0
CSc1ccccc1NC(=O)CN(C)Cc1c(O)ccc2ccccc12	none
CCOC(=O)N/C(N)=N/c1nc2ccccc2s1	CHX counter 34, Shiga inhibitor 66
CCCCc1nc2cc(C(=O)N3CCNC(=O)C3)ccc2o1	CHX counter 14.4, Pf growth 96h inconclusive
Cn1c(SCC(=O)c2ccccc2)nnc1C1COc2ccccc2O1 (stereo not given)	CHX counter 42
N#C/C(=C(\O)c1ccco1)c1ccccn1	CHX counter 31, Shiga inhibitor 70, Pf growth 96h inconclusive
O=[N+]([O-])c1cccc(S(=O)(=O)NCCc2cccs2)c1	Pf growth 96h 10µM
CCS(=O)(=O)CCSc1nc2c(cc1C#N)CCCC2	CHX counter 12 (no result: Pf growth 96h)
Cc1ccc(C(=O)N/C(=C\c2sccc2C)C(=O)NCc2ccco2)cc1	Pf growth 96h 3.29µM
COCCOC(=O)c1[nH]c2c(c1C)C(=O)CC(c1ccco1)C2 (stereo not given)	Pf growth 48h inconclusive
Nc1c(C(=O)NCc2ccco2)c2nc3ccccc3nc2n1CCc1ccccc1F	Pf growth 48h 10.4µM (no result: Pf growth 96h)
CCCCC(=O)Nc1ccc(Br)cn1	CHX counter 22 (no result: Pf growth 48h)
COc1cccc(/C=C(/C#N)c2nc3ccccc3[nH]2)c1OC(C)C(=O)O (stereo not given)	CHX counter 26.0, Shiga inhibitor 58.3
COc1ccccc1N1CCN(C(=O)NCc2ccc(Cl)cc2)CC1	none
CC(O)c1nc2ccc(C(=O)O)cc2[nH]1 (stereo not given)	Pf growth 48h inconclusive
COc1ccc(CN2C(=O)c3cccnc3C2=O)cc1S(=O)(=O)N1CCCC(C)C1 (stereo not given)	Pf growth 96h 15µM
Cc1ccc2c(cnn2C(=O)CCC(=O)NCc2cccc(Br)c2)c1	Pf growth 96h 2.6µM
O=C(NCc1ccccc1)c1ccc2ccccc2n1	none
O=C(O)c1cc([N+](=O)[O-])ccc1C(=O)Nc1ccccc1	none
C=CCn1c(CCn2c3ccccc3c3ccccc32)n[nH]c1=S	Pf growth 48h inconclusive, Pf growth 96h inconclusive
Nc1ccc(N=Nc2ccc(N)cc2)cc1	CHX counter 33 (no result: NS1 function inh)
Cc1ccc(-c2cc(C(=O)Nc3nccs3)c3ccccc3n2)o1	Pf growth 48h inconclusive, Pf growth 96h 9.3µM
CCOC(=O)c1ccc2c(c1)n(CC)c(C)[n+]2CC	Pf growth 48h inconclusive
O=C(/C=C/c1cccs1)NC1CCCC1	Shiga inhibitor 48.3
C/C(=N/NC(=O)CNC(=O)c1ccccn1)c1cccc([N+](=O)[O-])c1	none
COCCNC(=O)c1cn(C)c2ccccc2c1=O	Pf growth 96h inconclusive (no result: NS1 function inh)
Clc1ccc(CSc2nnc(-c3c[nH]c4ccccc34)o2)cc1	none (no result: Pf growth 96h)
C=CCn1c(SCC(=O)Nc2cc(C)on2)nc2sc(C)c(C)c2c1=O	none (no result: Pf growth 48h)
COc1cccc(NC(=O)C2CCCN2S(=O)(=O)c2ccc3c(c2)n(C)c(=O)c(=O)n3C)c1 (stereo not given)	none
Cc1ccc(CNC(=O)c2cnc3ccccc3n2)cc1	none
O=C(c1cccc(OC2CCN(Cc3cccc(OCCO)c3)CC2)c1)N1CCCC1	Pf growth 96h 8.28µM
CCOC(=O)c1[nH]c2ccc(OC)cc2c1C(SCC(=O)O)c1ccc(C(F)(F)F)cc1 (stereo not given)	Pf growth 48h inconclusive
Cc1ccc(SCC(=O)N2CCOCC2)cc1	CHX counter 23, Shiga inhibitor 35 (no result: Pf growth 96h)
O=C(CSc1nncn1-c1ccccc1)Nc1ccccc1F	none
Cc1ccc(N=Cc2c(O)n(-c3cc(Cl)ccc3N3CCOCC3)c(=O)c3ccccc23)cc1C	Pf growth 48h 2.6µM (no result: Pf growth 96h)
CCC(=O)N(CCC1(C(C)C)CCOC(C)(C)C1)C(C)c1cccs1 (stereo not given)	Pf growth 48h inconclusive, Pf growth 96h inconclusive
